The nature of this assay: NCI Yeast Anticancer Drug Screen. Data for the mlh1 rad18 strain (AID 175). The following applies: S. cerevisiae mlh1 rad18 strain growth inhibition, stronger effect = higher value. The method, then: Growth inhibition of yeast strains with defined genetic alterations is measured as a screen for potential anti-cancer activity. Selected strains with alterations in DNA damage repair or cell cycle control were exposed to compounds and growth inhibition was measured relative to vehicle treated controls. The strain used in this assay is mlh1 rad18

[1] abbreviates: at 5.0 µM (retest, dose inferred, filed as 0.5).
[2] abbreviates: at 50.0 µM (retest, dose inferred, filed as 5.0).

Consider 20 molecules from PubChem BioAssay (NCI).

Values joined by “and” are separate entries in the source; they are usually repeats but may differ in a detail not shown here. Equal entries are not always repeated. About 79,000 compounds went through this panel and 15% of them were active in at least one assay; those are over-represented in the sample as a whole. Unmarked numbers belong to inactive results. Active and inactive are the calls of the source. No stated cut-off is given here; in the data, active means growth inhibition above about 70%; inactive means the rest.

`Oc1c(C(Nc2ccccc2)c2ccccc2)ccc2cccnc12` (stereo unspecified): the growth inhibition was 0% under setting [1], 92% (active) under setting [2] and 96% (active) (at 50.0 µM).
For `CC1OC(OC2C(OC3CCC4(C)C(CCC5(C)C4CC=C4C6CC(C)(C)CCC6(C(=O)O)CCC45C)C3(C)CO)OCC(O)C2O)C(O)C(O)C1O` (stereo unspecified), in that order: 93% (active), 98% (active) and 88.2% (active).
As for `CN1CCC(CN2c3ccccc3Sc3ccccc32)C1` (stereo unspecified), the growth inhibition under setting [1] is 11%, the growth inhibition under setting [2] was 16% and the growth inhibition (at 50.0 µM) was 32.2%.
As to `CCN(CC)CC(O)c1cc(-c2ccc(Cl)cc2)nc2cc(Cl)ccc12` (stereo unspecified), the growth inhibition runs as follows: under setting [1], 11%; under setting [2], 99% (active); (at 50.0 µM) 98.3% (active).
On to `O=[N+]([O-])c1ccc(C2N(Cc3ccc(Cl)cc3)CCN2Cc2ccc(Cl)cc2)cc1`, for which the growth inhibition under setting [1] is 79% (active), the growth inhibition under setting [2] was 98% (active) and the growth inhibition (at 50.0 µM) was 79.8% (active).
On to `CNc1ncnc2nc(C)[nH]c12`, for which the growth inhibition is -13% under setting [1] and 16% under setting [2].
For `Cc1cc(C(=C2C=CC(=Nc3ccccc3)C=C2)c2ccc(Nc3ccccc3)cc2)ccc1N`, the growth inhibition under setting [1] is 13%, the growth inhibition under setting [2] is 71% (active) and the growth inhibition (at 50.0 µM) was -23.6%.
For `Cc1nc([N+](=O)[O-])c(Sc2nncc(-c3ccccc3)n2)n1C`, in that order: 8%, 43% and 97.5% (active).
Take `CC(C)=C1C=C2CC[C@@H]3[C@](C)(CCC[C@@]3(C)C(=O)O)[C@H]2CC1`: the growth inhibition was 0% under setting [1], 94% (active) under setting [2] and 88.5% (active) (at 50.0 µM).
In the same order, the values of `N=C1C=C(N)C(=O)c2ccccc21` are 20%, 83% (active) and 95% (active).
On to `CCC1CCCCN1C(=S)N/N=C(\C)c1ccccn1` (stereo unspecified), for which the growth inhibition runs as follows: under setting [1], 23%; under setting [2], 98% (active); (at 50.0 µM) 90.5% (active).
Turning to `C=CCSC1=NC(=O)C(CCCC)C(=O)N1C` (stereo unspecified), the growth inhibition (at 50.0 µM) was 10.8% and 7.5%.
Same read-out and setting: the value for `COc1ccc(-c2cc(-c3ccco3)c(C#N)c(=O)n2C2OC(COC(C)=O)C(OC(C)=O)C(OC(C)=O)C2OC(C)=O)cc1` (stereo unspecified) was 11.1% and -19.1%; that for `COC1OC(COC(=O)NCCCCC(=O)C(F)(F)C(F)(F)C(F)(F)C(F)(F)C(F)(F)C(F)(F)C(F)(F)F)C(O)C(O)C1O` (stereo unspecified) was -2.9% and -3.6%.
Take `CCc1ccc(N)cc1`: the growth inhibition (at 50.0 µM) was -16.7% and 4.35%.
Same read-out and setting: the value for `CCC(C)NC(=O)C1C2CC3OC(=O)C1C3C2` (stereo unspecified) was 3.1% and -5.65%.
On the same count and under the same terms, the value for `O=C(O)CC(O)C(=O)O` (stereo unspecified) was -43% and -1.2%; that for `CCSC(SCC)C(OC(C)=O)C(OC(C)=O)C(COC(C)=O)OC(C)=O` (stereo unspecified) was 16.6% and 10.9%; that for `O=C1O/C(=C(/C(=O)O)c2ccc(O)cc2)C(O)=C1c1cc2c3c(c(O)cc(C4=C(O)/C(=C(\C(=O)O)c5ccc(O)cc5)OC4=O)c3c1)OC2=O` was 3.4% and 4.6%.
On the same count and under the same terms, the value for `Cc1cc(N(C)C)nc(N(C)C)n1` was 8.25% and -10.1%.
